This is an account of results in PubChem BioAssay (NCATS).

Results filed as inconclusive are left out. Calls of active or inactive are those of the source. Calls follow the shape of the dose curve; as a rule, active = well fitted curve in the direction sought with a large enough effect; inconclusive = small, poorly fitted or top-dose-only effect, or another doubt; inactive = no such curve, though single readings can be large; an effect the other way counts as inactive or inconclusive.

Test [1] can be described thus: Quantitative High-Throughput drug screen in 47 multiple myeloma cell lines against the NCATS MIPE library collection: Delta47_JCRB cell viability assay (AID 1918925; also: nearly all actives have a fitted effect of over 45% in size; also: potency is read from the fitted curve at half-maximal effect). In a few lines: (§1)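 CellTiter-Glo luminescence (ATP) after 48 h compound exposure, 37C/5% CO2; 500 cells/well; MIPE 4.0 approved/investigational drugs pinned in; DMSO = 100%, media only = 0% viability.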

Test [2] in a line: Quantitative High-Throughput drug screen in 47 multiple myeloma cell lines against the NCATS MIPE library collection: EJM_DSMZ cell viability assay (AID 1918926; also: nearly all actives have a fitted effect of over 30% in size; also: potency is read from the fitted curve at half-maximal effect). In a few lines: as §1
A short description of test [3]: Quantitative High-Throughput drug screen in 47 multiple myeloma cell lines against the NCATS MIPE library collection: ARP1_JJKsccF8 cell viability assay (AID 1918928; also: nearly all actives have a fitted effect of over 40% in size; also: potency is read from the fitted curve at half-maximal effect). In a few lines:
(§2)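 Myeloma cells at 500 per well in 1536-well format treated with MIPE 4.0 library by pin transfer for 48 h at 37C, 5% CO2. Viability from ATP luminescence (CellTiter-Glo), normalized to DMSO (100%) and media-only (0%) wells.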

Test [4] is described as follows: Quantitative High-Throughput drug screen in 47 multiple myeloma cell lines against the NCATS MIPE library collection: Karpas620_DSMZ cell viability assay (AID 1918959). Also: nearly all actives have a fitted effect of over 30% in size. Also: potency is read from the fitted curve at half-maximal effect. In a few lines: (§3)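 Viability readout: CellTiter-Glo luminescence following 5 min room-temperature incubation with reagent. Prior exposure: 48 h, 37C, humidified 5% CO2, 500 cells per well.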
Test [5] can be described thus: Quantitative High-Throughput drug screen in 47 multiple myeloma cell lines against the NCATS MIPE library collection: KMM1_JCRB cell viability assay (AID 1918960). Also: nearly all actives have a fitted effect of over 30% in size. Also: potency is read from the fitted curve at half-maximal effect. In a few lines:
as §2

Test [6] can be described thus: Quantitative High-Throughput drug screen in 47 multiple myeloma cell lines against the NCATS MIPE library collection: Karpas417_ECACC cell viability assay (AID 1918961). Also: potency is read from the fitted curve at half-maximal effect. The settings on record: Karpas417 myeloma viability, CellTiter-Glo ATP luminescence, 48 h; viability (% of DMSO): at 45.8 µM (top of the series). In a few lines: (§4)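 Approved and investigational drugs from MIPE 4.0 were added by pin tool to 500 cells per well. After 48 hours at 37C, ATP-based CellTiter-Glo luminescence indicated remaining viability.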

Test [7] in a line: Quantitative High-Throughput drug screen in 47 multiple myeloma cell lines against the NCATS MIPE library collection: KHM11_PLB cell viability assay (AID 1918962). Also: nearly all actives have a fitted effect of over 35% in size. Also: potency is read from the fitted curve at half-maximal effect. In a few lines:
as §3

Test [8] in a line: Quantitative High-Throughput drug screen in 47 multiple myeloma cell lines against the NCATS MIPE library collection: JIM3_ECACC cell viability assay (AID 1918963; also: nearly all actives have a fitted effect of over 35% in size; also: potency is read from the fitted curve at half-maximal effect). In a few lines:
as §3

Test [9] in a line: Quantitative High-Throughput drug screen in 47 multiple myeloma cell lines against the NCATS MIPE library collection: JIM1_ECACC cell viability assay (AID 1918964; also: potency is read from the fitted curve at half-maximal effect). In a few lines: as §1
The nature of test [10]: Quantitative High-Throughput drug screen in 47 multiple myeloma cell lines against the NCATS MIPE library collection: INA6_PLB cell viability assay (AID 1918965; also: nearly all actives have a fitted effect of over 55% in size; also: potency is read from the fitted curve at half-maximal effect). In a few lines: as §4
A short description of test [11]: Quantitative High-Throughput drug screen in 47 multiple myeloma cell lines against the NCATS MIPE library collection: H1112_PLB cell viability assay (AID 1918967; also: nearly all actives have a fitted effect of over 30% in size; also: potency is read from the fitted curve at half-maximal effect). In a few lines: as §1
Test [12] can be described thus: Quantitative High-Throughput drug screen in 47 multiple myeloma cell lines against the NCATS MIPE library collection: Karpas25_ECACC cell viability assay (AID 1918968; also: nearly all actives have a fitted effect of over 35% in size; also: potency is read from the fitted curve at half-maximal effect). In a few lines:
as §1

The nature of test [13]: Quantitative High-Throughput drug screen in 47 multiple myeloma cell lines against the NCATS MIPE library collection: KMS12PE_JCRB cell viability assay (AID 1918972). Also: nearly all actives have a fitted effect of over 30% in size. Also: potency is read from the fitted curve at half-maximal effect. In a few lines:
as §4

The nature of test [14]: Quantitative High-Throughput drug screen in 47 multiple myeloma cell lines against the NCATS MIPE library collection: KMS20_JCRB cell viability assay (AID 1918973). Also: potency is read from the fitted curve at half-maximal effect; nearly all actives have a fitted effect of over 45% in size. In a few lines: as §1
Test [15] is described as follows: Quantitative High-Throughput drug screen in 47 multiple myeloma cell lines against the NCATS MIPE library collection: ARD_JJKsccE7 cell viability assay (AID 1918929; also: potency is read from the fitted curve at half-maximal effect). In a few lines: as §1
Test [16] in a line: Quantitative High-Throughput drug screen in 47 multiple myeloma cell lines against the NCATS MIPE library collection: KMS27_JCRB cell viability assay (AID 1918970). Also: nearly all actives have a fitted effect of over 30% in size. Also: potency is read from the fitted curve at half-maximal effect. In a few lines: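 ATP-based viability (CellTiter-Glo luminescence) is measured in cells treated 48 h with approved and investigational drugs at 37 °C. Controls are DMSO-only wells for full viability and media-only wells for none.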

The nature of test [17]: Quantitative High-Throughput drug screen in 47 multiple myeloma cell lines against the NCATS MIPE library collection: KMS12BM_JCRB cell viability assay (AID 1918971). Also: nearly all actives have a fitted effect of over 35% in size. Also: potency is read from the fitted curve at half-maximal effect. In a few lines: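 qHTS of the MIPE 4.0 collection: 500 myeloma cells/well, 48 h drug exposure at 37C in 5% CO2, then CellTiter-Glo for 5 min at room temperature before luminescence reading.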
Test [18] is described as follows: Quantitative High-Throughput drug screen in 47 multiple myeloma cell lines against the NCATS MIPE library collection: KMS21BM_JCRB cell viability assay (AID 1918974). Also: potency is read from the fitted curve at half-maximal effect. As to conditions: ATP luminescence, 48 h; viability: at 45.8 µM (top of the series) unless noted. In a few lines: as §1
The nature of test [19]: Quantitative High-Throughput drug screen in 47 multiple myeloma cell lines against the NCATS MIPE library collection: JJN3_DSMZ cell viability assay (AID 1918966; also: potency is read from the fitted curve at half-maximal effect; nearly all actives have a fitted effect of over 50% in size). In a few lines:
as §1

Test [20] in a line: Quantitative High-Throughput drug screen in 47 multiple myeloma cell lines against the NCATS MIPE library collection: AMO1_DSMZ cell viability assay (AID 1918927; also: nearly all actives have a fitted effect of over 30% in size). In a few lines: as §1

As for `Cc1cc(Nc2nc(N[C@@H](C)c3ccc(F)cc3)c(C#N)cc2F)n[nH]1`, the Potency in [1] was 2960 nM (active); in [2], 16600 nM (active); in [3], 1050 nM (active); in test [4], 296 nM (active); in test [5] it was 1870 nM (active); in [6], 209 nM (active). The Potency is 8330 nM (active) in [7]; 3720 nM (active) in [8]; 296 nM (active) in test [9]; 372 nM (active) in test [10]; 16600 nM (active) in [11]; 1480 nM (active) in test [12]. In addition, the Potency in [13] was 935 nM (active); in [14], 5260 nM (active).

In the case of `CCC1=C[C@@H]2CN(C1)Cc1c([nH]c3ccccc13)[C@@](C(=O)OC)(c1cc3c(cc1OC)N(C)[C@@H]1[C@@](O)(C(=O)OC)[C@H](OC(C)=O)[C@]4(CC)C=CCN5CC[C@]31[C@@H]54)C2`, the Potency in test [1] was 23.5 nM (active); in test [2], 1050 nM (active); in test [3], 5.3 nM (active); in test [15], 7.4 nM (active); in test [5], 8.3 nM (active); in test [8], 14.8 nM (active). Besides, the Potency in [9] was 1.9 nM (active); in [12], 18.7 nM (active); in test [16], 4.7 nM (active); in test [17], 26.4 nM (active); in [13], 9.3 nM (active); in test [14] it was 23.5 nM (active). Besides, the Potency in test [18] was 33.2 nM (active).

For the molecule `COc1ccc(-n2nc(C(N)=O)c3c2C(=O)N(c2ccc(N4CCCCC4=O)cc2)CC3)cc1`, the Potency result in [1], in test [2], in test [3], in test [15], in test [4] and in test [5] was “inactive” each time. In addition, the Potency result in test [12], in test [16], in test [17] and in test [13] was “inactive” in each case.

Take `COc1cc(C)c(Sc2cnc(NC(=O)c3ccc(CNC(C)C(C)C)cc3)s2)cc1C(=O)N1CCN(C(C)=O)CC1` (configuration not stated): the Potency in test [1] is 2350 nM (active); in test [2], 16600 nM (active); in test [3], 16600 nM (active); in test [7], 18700 nM (active); in [10] it was 18700 nM (active); in test [19], 16600 nM (active). Further, the Potency in [11] was 14800 nM (active); in test [12] it was 4690 nM (active); in test [17], 14800 nM (active). Further, the Potency entry in test [4], in test [5], in test [16] and in test [13] was “inactive” throughout.

Take `CC(C)(O)c1cc2nc(-c3cnc(N)nc3)nc(N3CCOCC3)c2s1`: the Potency was 29.6 nM (active) in [1]; 743 nM (active) in test [2]; 18.7 nM (active) in [3]; 105 nM (active) in test [15]; 166 nM (active) in test [4]; 33.2 nM (active) in test [5]. Also, the Potency in test [6] was 14.8 nM (active); in [9], 10.5 nM (active); in [10], 743 nM (active); in test [19], 59 nM (active); in test [11] it was 418 nM (active); in test [12], 29.6 nM (active). The Potency in test [17] is 83.3 nM (active); in test [13] it was 1480 nM (active); in [14] it was 148 nM (active); in test [18], 590 nM (active).

For the molecule `CCCn1c(=O)c2[nH]c(-c3cnn(Cc4cccc(C(F)(F)F)c4)c3)nc2n(CC)c1=O`, the Potency entry in test [1], in test [20], in test [4], in test [7], in test [8] and in test [12] was “inactive” throughout. Moreover, the Potency in test [2] was 14800 nM (active); in test [5], 1660 nM (active).

Take `O=C(O)Cn1nnc(-c2cc(N3CCC(Oc4cc(F)ccc4Br)CC3)no2)n1`: the Potency entry in test [1], in [2], in test [3], in test [4], in test [5] and in [10] was “inactive” each time. Also, the Potency result in test [11], in test [17] and in test [13] was “inactive” throughout. Besides, the Potency in test [8] is 16600 nM (active).

In the case of `CC(C)c1nn(-c2c(Cl)cccc2Cl)c2nc(Cc3ccc(OCCO)cc3)[nH]c(=O)c12`, the Potency in [1] is 166 nM (active); in [2] it was 132 nM (active); in test [3], 118 nM (active); in test [7], 148 nM (active); in [8] it was 166 nM (active); in [10], 83.3 nM (active). Also, the Potency is 235 nM (active) in [11], 37.2 nM (active) in test [12], 74.3 nM (active) in [17] and 166 nM (active) in test [14]. Further, the Potency entry in test [4], in [5], in test [6], in test [13] and in test [18] was “inactive” each time.

Regarding `Fc1cc(-c2cccc3ncc(-c4cnn(C5CCNCC5)c4)nc23)cc(F)c1CN1CCOCC1`, the Potency in test [1] is 7430 nM (active); in test [2] it was 20900 nM (active); in [3], 16600 nM (active); in test [4], 7430 nM (active); in test [6], 418 nM (active); in [7], 6620 nM (active). In addition, the Potency in [8] was 16600 nM (active); in test [10], 4180 nM (active); in test [19], 16600 nM (active); in test [11], 23500 nM (active); in test [16], 8330 nM (active); in [17] it was 18700 nM (active). The results for the Potency in test [13] and in [14] were 6620 nM (active) and 5260 nM (active), respectively. Besides, the Potency result in test [5] was “inactive”.

`O=C(NCCCNc1nc(Nc2cccc(NC(=O)N3CCCC3)c2)ncc1I)c1cccs1`: the Potency is 4690 nM (active) in test [1]; 14800 nM (active) in [2]; 16600 nM (active) in test [3]; 1320 nM (active) in test [7]; 662 nM (active) in test [10]; 9350 nM (active) in test [11]. Moreover, the Potency in test [12] was 5260 nM (active); in test [17], 18700 nM (active); in [14], 3320 nM (active). Moreover, the Potency result in [4], in [5], in [16], in test [13] and in [18] was “inactive” in each case.

Consider `CC[C@@]1(O)C(=O)OCc2c1cc1n(c2=O)Cc2cc3cc(O)ccc3nc2-1`, for which the Potency was 187 nM (active) in test [1]; 372 nM (active) in test [2]; 418 nM (active) in [3]; 2350 nM (active) in test [15]; 1870 nM (active) in test [4]; 148 nM (active) in [5]. The Potency in test [7] is 590 nM (active); in test [8], 1660 nM (active); in test [9], 235 nM (active); in test [10], 16.6 nM (active); in [12] it was 209 nM (active); in [17], 526 nM (active). For the same molecule, the figures for the Potency in test [13] and in test [14] were 1050 nM (active) and 235 nM (active), respectively.
